From PubChem BioAssay
The full list was thinned out, with hits kept by preference.
IkB sig inh: inhibitors of IkB signaling in ABC-DLBCL cells; ABC-DLBCL IkBa-CBG/CBR dual luciferase ratio, 4 h; response scale: scaled: untreated 0%, proteasome inhibitor 100%; 0.04% of 110,000 active; Potency, µM (series often up to 57.1 µM); AID 445; active = well fitted curve in the direction sought with a large enough effect in the signal ratio, not every such curve was filed as active; inconclusive = small, poorly fitted or top-dose-only effect, or a change in a side signal; the % refers to the signal ratio;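 also: the direction sought is a rising ratio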
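Luminescence ratio of IκBα-fused green versus native red beetle luciferase in OCI-Ly3 cells, 4 h post-doxycycline with compound; red signal alone, scaled from basal (0%) to zero light (-100%), flagged nonspecific or cytotoxic effects.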
Epigenetic mod: derepresses silenced GFP locus in mouse C127i cells; AID 597; 0.09% of 68,000 active; Potency, µM (top dose mostly 46.1 µM); mouse C127i GFP locus derepression, cytometry, 30 h
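Derepression screen: silenced CMV-GFP reporter in murine C127i cells, 30 h compound incubation at 37 C, washed cells imaged by laser-scanning cytometer to enumerate GFP-expressing objects of 20 to 120 um.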
CRE Fsk mod: modulators of forskolin-stimulated CRE signaling in CHO cells; CHO CRE-bla reporter (cAMP response element driving beta-lactamase), forskolin EC10, beta-lactamase ratio; Potency, µM (series often up to 38.2 µM), hits mostly activators; 2.5% of 71,000 active; active = well fitted activation curve with a large enough effect in the signal ratio, with a control signal flat, not every such curve was filed as active; inconclusive = small, poorly fitted or top-dose-only effect, or effect the other way, or a change in a side signal; the % refers to the signal ratio
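Reporter-gene assay: CHO cells with beta-lactamase behind cAMP responsive elements, co-treated with compound and EC10 NKH 477 for 3 hours at 37 degrees Celsius. Activity came from the 460/530 nm CCF4 emission ratio.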
ERK AVP block: inhibitors of vasopressin-stimulated ERK signaling pathway | HEK293-V1b, vasopressin-stimulated pERK AlphaScreen | 0.99% of 72,000 active | Potency, µM (top dose mostly 57.5 µM), actives largely listed as inhibitors; also: nearly all actives have a fitted effect of over 55% in size
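qHTS, compounds titrated on V1b-expressing HEK293 cells. Preincubation 30 min at 37C, vasopressin 25 nM for 5 min, lysis 10 min, bead incubation 5 hr at room temperature.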
HBB splice mod: hemoglobin beta splicing modulation; HBB splicing reporter cell assay, activation; EGFP reporter with mutant IVS2-654 intron; response scale: normalised to 500 nM splice-correcting PNA; Potency, µM (titrated, usually from 46.1 µM), usual class: activators; 0.06% of 65,000 active
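Compounds were applied for 2 days to HeLa EGFP-654 cells, 500/well in Optimem with 2% FCS. The reporter's EGFP is disrupted by mis-splicing of beta-globin intron IVS2-654. Readout: summed well GFP fluorescence from 488 nm laser scanning; reference was 500 nM antisense […] 654 PNA.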
CHO tox 24h: CHO cell toxicity at 24 h by ATP luminescence | shares compounds with CRE Fsk mod | CRE-bla CHO viability, ATP luminescence, 24 h | activity, negative = viability loss, % at 46.1 µM | 120 tested, under 10 active | AID 905
CHO via 40h: cytotoxicity in CRE-bla CHO cells at 40 h | shares compounds with CRE Fsk mod | CRE-bla CHO viability, ATP luminescence, 40 h | Potency, µM, hits mostly inhibitors | 120 tested, under 10 active | AID 906
CRE-luc potent: confirmation of CRE signaling potentiators in HEK293 CREB reporter cells | shares compounds with CRE Fsk mod | Potency, µM (top dose mostly 38.3 µM), hits mostly activators | 80% of 120 active | HEK293 CRE-luc2P, NKH477 EC10 potentiation, luminescence, 4 h
Of the large screens only hits and unclear results are named; the others gave an inactive call (follow-up assays come after a bar, where shown); ! = not confirmed by another sample. Unless noted, calls follow the shape of the dose curve; as a rule, active = well fitted curve in the direction sought with a large enough effect; inconclusive = small, poorly fitted or top-dose-only effect, or another doubt; inactive = no such curve, though single readings can be large; an effect the other way counts as inactive or inconclusive.

C=CC(=O)OCC(CO)(COC(=O)C=C)COC(=O)C=C	IkB sig inh inconclusive, CRE Fsk mod inconclusive, ERK AVP block 16µM (no result: Epigenetic mod)
CC(C)[C@@]1(NC(=O)[C@@H]2C=C3c4cccc5[nH]cc(c45)C[C@@H]3N(C)C2)O[C@]2(O)[C@H]3CCCN3C(=O)[C@H](Cc3ccccc3)N2C1=O	none (no result: ERK AVP block)
COC(=O)/C(C)=C\CC12OC(C)(C)C3CC(C=C4C(=O)c5c(OC)c6c(c(CC=C(C)C)c5OC431)OC(C)(CCC=C(C)C)C=C6)C2=O (stereo not given)	none (no result: IkB sig inh, Epigenetic mod, CRE Fsk mod, HBB splice mod)
O=c1cccc2n1C[C@@H]1C[C@H]2CN2CCCC[C@H]12	CRE Fsk mod inconclusive (no result: ERK AVP block, HBB splice mod)
Nc1nc2ccc(Cl)cc2c2nc(-c3ccco3)nn12	CRE Fsk mod 0.2µM, ERK AVP block inconclusive | CHO tox 24h inactive | CHO via 40h inconclusive | CRE-luc potent inconclusive
C[C@@H]1O[C@H](O[C@H]2C[C@@H](O)[C@]3(CO)[C@H]4[C@H](O)C[C@]5(C)[C@@H](C6=CC(=O)OC6)CC[C@@]5(O)[C@H]4CC[C@]3(O)C2)[C@@H](O)[C@H](O)[C@H]1O	IkB sig inh inconclusive, CRE Fsk mod inconclusive (no result: ERK AVP block, HBB splice mod)
C[C@H]1CC[C@]2(NC1)O[C@@H]1C[C@@H]3[C@@H]4CC=C5C[C@H](O)CC[C@@]5(C)[C@H]4CC[C@@]3(C)[C@H]1[C@@H]2C	none (no result: ERK AVP block, HBB splice mod)
CC(=O)Oc1c2c(c(CC=C(C)C)c3c1C(=O)C1=CC4CC5C(C)(C)OC(C/C=C(\C)C(=O)O)(C4=O)[C@]15O3)OC(C)(CCC=C(C)C)C=C2 (stereo not given in full)	ERK AVP block 6.3µM (no result: IkB sig inh, Epigenetic mod, CRE Fsk mod, HBB splice mod)
CCOC(=O)C1SC2(C(F)F)CC1(O)c1c(c(OC)c3occc3c1OC)O2 (stereo not given)	ERK AVP block 20µM
C=CC(=O)OCCO	CRE Fsk mod inconclusive (no result: Epigenetic mod)
Nc1c(C(=O)OCC2CCCO2)c2nc3ccccc3nc2n1Cc1cccs1 (stereo not given)	IkB sig inh inconclusive, CRE Fsk mod 10µM
COCCOC(=O)c1c(N)n(Cc2ccc(OC)cc2)c2nc3ccccc3nc12	CRE Fsk mod 10µM
COc1cc(CCN)ccc1O	ERK AVP block inconclusive
COc1ccc(Cc2nccc3cc(OC)c(OC)cc23)cc1OC	IkB sig inh inconclusive, CRE Fsk mod 0.16µM | CHO tox 24h inconclusive | CHO via 40h inconclusive | CRE-luc potent 0.71µM
CC[C@H]1[C@@H]2C[C@@H]3[C@@H]4N(C)c5ccccc5[C@@]45C[C@@H]([C@H]2[C@@H]5O)N3[C@@H]1O	none (no result: ERK AVP block, HBB splice mod)
COCCCn1c(N)c(C(=O)OCCOC)c2nc3ccccc3nc21	CRE Fsk mod 10µM
COC(=O)c1c(N)n(Cc2ccc(OC)cc2)c2nc3ccccc3nc12	IkB sig inh inconclusive, CRE Fsk mod 16µM
CCOC(=O)c1c(N)n(Cc2ccc(OC)cc2)c2nc3ccccc3nc12	CRE Fsk mod 10µM, ERK AVP block inconclusive
C[C@H]1CC[C@@H]2[C@@H](C)C(=O)O[C@H]3O[C@@]4(C)CC[C@@H]1[C@]32OO4	none (no result: ERK AVP block, HBB splice mod)
CCOC(=O)c1c(N)n(CCCOC(=O)c2ccco2)c2nc3ccccc3nc12	CRE Fsk mod 10µM
O=C(O)/C=C\c1ccc[c]([Sb](=[O])([OH])[OH])c1	CRE Fsk mod inconclusive
COC(=O)C1=C(C)NC(C)=C(C(=O)OC)C1c1ccccc1[N+](=O)[O-]	IkB sig inh inconclusive, CRE Fsk mod 2µM!, ERK AVP block 25µM!
